The text below walks through data of PubChem BioAssay (NCATS).

Inconclusive results are not listed. Activity calls are given as the source filed them. Calls come from the whole dose curve. A value given as a limit tells only on which side of the number the result lay.
Potency is the fitted concentration of half-maximal effect.

The nature of the experiment: Cell Viability - MRC5 (AID 434).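 Note: potency reflects cytotoxicity seen as loss of intracellular ATP.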 The note with it: MRC5 lung fibroblast viability, qHTS. An excerpt: NIH Chemical Genomics Center [NCGC]
NIH Molecular Libraries Screening Centers Network [MLSCN]
National Institutes of Environmental Health Sciences [NIEHS]
National Toxicology Program [NTP]
We have developed a 1536-well cell-based assay for quantitative high throughput screening (qHTS) against a number of cell lines to determine in vitro cytotoxicity of small molecules. This particular assay uses the MRC5 cell line which is derived from normal human lung fibroblasts.
NCGC Assay Protocol Summary:
The CellTiter-Glo luminescent cell viability assay (Promega) is a homogeneous method to measure the number of viable cells in culture. The end point readout of this assay is based on quantitation of intracellular ATP, an indicator of metabolic activity, using the luciferase reaction. Luciferase catalyzes the oxidation of beetle Luciferin to oxyluciferin and light in the presence of ATP. The luminescent signal is proportional to amount of ATP present.
Using the CellTiter-Glo luminescent cell viability assay, the amount of cellular ATP was measured in the MRC5 cell line with complete culture medium following compound treatment for 40 hours. The assay was performed in opaque white Kalypsys 1536-well plates. In the screen, tamoxifen and doxorubicin were used as positive controls. Library compounds were measured for their ability to cause acute toxicity in the cell line, as reflected by a decrease in intracellular ATP levels, in a concentration-dependent manner. Data were normalized to the controls for basal activity (DMSO only) and 100% inhibition (100 uM tamoxifen). AC50 values were determined from concentration-response data modeled with the standard Hill equation.
qHTS protocol for CellTiter Glo MRC5 cellular assay
[Step] [Parameter] [Value] [Description]
1. Reagent; 5 uL; 1500 MRC5 cells/well
2. Time; 5 hr; 37 °C incubation
4. Controls; 23 nL; Tamoxifen 0.34 uM to 100 uM & Doxorubicin 0.02 nM to 100 uM
5. Time; 40 hr; 37 °C incubation
6. Reagent; 5 uL; CellTiter Glo reagent
7. Time; 20 min; Room Temperature
8. Detection; Luminescence; Viewlux plate reader
Keywords: cell viability, cytotoxicity, MRC5 cell line, luminescence, NTPHTS, NTPHTS_NCGC, NIEHS, EPA, DSSTox, MLSMR, MLSCN, NIH Roadmap, qHTS, NCGC
For orientation: qHTS replaces the single test concentration by a dilution series.
Regarding `C1COC1`, the Potency was > 92 µM (inactive). For `COc1ccc(OC)cc1` the value was > 92 µM (inactive); for `CCc1ccccc1`, > 92 µM (inactive). For `Cc1ccc(C)c(O)c1` the value was > 92 µM (inactive). For `CC(=O)c1ccccc1[N+](=O)[O-]` the value was > 92 µM (inactive); for `C1CCC2OC2C1` (stereo not given), > 92 µM (inactive). Consider `c1ccsc1`, for which the Potency was > 92 µM (inactive). For `CC(=O)c1cc(C)oc1C` the value was > 92 µM (inactive); for `Nc1ccc([N+](=O)[O-])c(N)c1`, > 92 µM (inactive); for `CC(C)Nc1ccccc1`, > 92 µM (inactive).

Take `Cc1nc2ccc(Cl)cc2[nH]1`: the Potency was > 92 µM (inactive). Take `CC(=O)CC(C)C`: the Potency was > 92 µM (inactive). Then `Cc1cccc(C(=O)O)c1`, with > 92 µM (inactive); and `Cc1ccco1`, with > 92 µM (inactive). With `CC=O`, the Potency is > 92 µM (inactive).

In the case of `Nc1nc(CC(=O)O)cs1`, the Potency is > 92 µM (inactive). As to `CC(=O)OC(C)C`, the Potency is > 92 µM (inactive).

`Cc1cccc2ccccc12`: the Potency is > 92 µM (inactive). For `Nc1cccc(S(=O)(=O)O)c1` the value was > 92 µM (inactive); for `Cc1ccc(C)o1`, > 92 µM (inactive); for `CCCCCNCCCCC`, > 92 µM (inactive). Turning to `O=C(O)c1ccc(Cl)cc1Cl`, the Potency was > 92 µM (inactive). Then `CCNS(=O)(=O)c1ccc(C)cc1`, with > 92 µM (inactive); and `Cc1ccccc1C(N)=O`, with > 92 µM (inactive); and `Cc1ccc(C(C)(C)C)cc1`, with > 92 µM (inactive). Turning to `CCC(=O)/C=C/C1C(C)=CCCC1(C)C` (stereo not given), the Potency was > 92 µM (inactive). Then `CCOc1cccc(N)c1`, with > 92 µM (inactive); and `Nc1cccc([N+](=O)[O-])c1`, with > 92 µM (inactive). For `C=CCCC` the value was > 92 µM (inactive); for `O=[N+]([O-])c1cccc(C(F)(F)F)c1`, > 92 µM (inactive). For `CCOc1ccccc1N` the value was > 92 µM (inactive); for `C=C(C)C(=O)OC`, > 92 µM (inactive).

On to `Nc1cc(Cl)c([N+](=O)[O-])cc1O`, for which the Potency is > 92 µM (inactive). For `CCCCCCC(=O)O` the value was > 92 µM (inactive). For `CC1CCCO1` (stereo not given) the value was > 92 µM (inactive); for `O=c1[nH][nH]c(=O)c2cc([N+](=O)[O-])ccc12`, > 92 µM (inactive); for `CC(C)(O)C(=O)O`, > 92 µM (inactive).

Consider `COC(=O)CS`, for which the Potency was > 92 µM (inactive). Then `O=[N+]([O-])c1ccc(CCO)cc1`, with > 92 µM (inactive).

Take `CCCCC/C=C/C=C/C=O`: the Potency was > 92 µM (inactive).
